# Assay results reported in the supplement of paper PMC6555819.
# Test system: PPARg:RXRa IVT, anti-PPARg (NR concentration 270 nM, RXRa partner concentration 90 nM)
# Test: PBM binding z-score (relative to random genomic background probes); higher = stronger binding; sequences stand for … in GC…GCGATTGACAGCGTAGAATGAAGG
# Procedure, shortened: (§1)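 On custom Agilent 4×180K arrays, double-stranded probes with 34-nt variable regions carried direct-repeat seeds, single-nucleotide variants, half-site ablations or random human genomic background. Ligand-free nuclear receptor dimers were applied for 1 h, and binding was read with antibodies against each partner (one per run). Binding z-scores come from regression-normalized fluorescence, with the random background probes as reference.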
row,Sequence,PBM binding z-score
1,TCTCGGAGGACACGAAAGGCCAGAGCTCGACATC,-0.0515
2,TGTCAAAGTTCAAAGGTAACGGAAGTATCCACAC,4.88
3,GCTGCTAGATCAGGTTGGTCAGCTAACGGGTACG,-0.787
4,TCATATAGGTAAATCCTAGGTGAAAGTCCGATCT,2.8
5,GCTTACGGGTCAAAGGCTATAGCATGAATAGAAT,4.33
6,TCAAGTAGGTTAGGGGCATTCAGAATGGCGTCGA,3.94
7,ATCTCAAGGTAACAAGTTCAGTGAAAGAGAGGAC,1.3
8,CCGACTGGGGCAGAAAGGTTACTATACCATCCGG,1.68
9,CTCGAAAGGTCGTGCTCAGGTGCGTATACCAAAC,1.52
10,CCGACTGGGGCATAAGGGTACCATAAGCCAGCCC,1.97
11,TGTCAAAGTTGAAAGGTAACGTAAGTATCCACAC,3.18
12,TCGAGTAGGTAAGGGGCATTCAGAATGGCGTCGA,0.472
13,CCTACTGGGCCATTCAGAGGTCATTGGTCATATG,4.26
14,CAAACTAGGTCAAAGTCAAAGTCGGTTTGTGCCA,8.78
15,CAAACTAGGTCAAGAGGTCAACGTCCGCTTCCCG,8.58
16,CATACAGGGTCAGCTAGGCCAGAGTCGGGACGGC,2.55
17,GCTTGTATATCAAGGTTAAGAAAGACTAAGCTAA,0.653
18,ATATGTAGGTTAGCGGGTCATTCAGTTTGCGCAT,7.02
19,CGTCCAAGGTCGATGCTAGGTCAGTGAAAGCATT,0.816
20,GCAGACAGGTGAAACGCAGGTTACTCAGGGTGGC,0.617

row,Sequence,PBM binding z-score
1,CGTCCAAGGTCATAGTAGGTCAGTGAAGACAGAT,5.33
2,ATCTCTAGGTAAGACTCAGTTCTGTGAAGAACGC,0.663
3,TCTCCTAGGTCAACGATGGTCAGCTAATCTGCTA,4.22
4,GGAATGAGGGCATTCGAGTTGATAGCATGGCGAT,3.1
5,GGAACGAGGGCAAGTTGAGAGCAGAGTTTGATGG,2.7
6,TCTTGTAAATCAACAGGAGGTTAAGAAAGATCGA,0.596
7,CTACCAAGGTGAACAAGATCGTTGATTACTATTC,2.36
8,ATCTGTAGGTAACAAGTTCAGTGAAAGAGAGGAC,2.64
9,CCGAGCAGGTTATGGGGCATTCAGGCAACGGTGA,1.05
10,GGAACGTGGGCAAGTTGATAGCAGAGTTTGATGG,-0.544
11,TCGGGTAGGTTAGGGGCATTCAGAATGGCGTCGA,1.36
12,ACTGGGAGGACAAAGGTCAGAGCTACGCCAGTGA,3.95
13,CGTCCAAGGTCTATGCTAGGTCAGTGAAAGCATT,0.505
14,TCGAGAAGGTTACCAATGGGGCATTCAGCTTTCT,0.663
15,GCATATAGGTAATACAAGCTGAAAGTCCGATTGT,2.4
16,TCTTGTAGATCAACAAGAGGTTAAGAAAGATCGA,0.865
17,ACTAGCAGGCCATGGGTCACTCAAGATTAGTCCG,2.7
18,CGAACTAGGTAAGAACAGGACAGTGAAGGATGAT,2.52
19,ACTAGTTCGTCAGCTGAGGTCACACACAATTCGG,2.22
20,TAGCCTGGGTCATTGGGCCAGTATAGTACGCATC,3.57

# Test system: PPARg DBDmut:RXRa IVT, anti-PPARg (DBD mutation: PPARg1 K132A/R137A, NR concentration 270 nM, RXRa partner concentration 90 nM)
# Test: as above
# Procedure, shortened: as §1
row,Sequence,PBM binding z-score
1,TCTCGGAGGACACGAAAGGCCAGAGCTCGACATC,-0.613
2,TGTCAAAGTTCAAAGGTAACGGAAGTATCCACAC,1.63
3,GCTGCTAGATCAGGTTGGTCAGCTAACGGGTACG,-0.302
4,TCATATAGGTAAATCCTAGGTGAAAGTCCGATCT,0.825
5,GCTTACGGGTCAAAGGCTATAGCATGAATAGAAT,0.463
6,TCAAGTAGGTTAGGGGCATTCAGAATGGCGTCGA,0.0234
7,ATCTCAAGGTAACAAGTTCAGTGAAAGAGAGGAC,1.3
8,CCGACTGGGGCAGAAAGGTTACTATACCATCCGG,-0.665
9,CTCGAAAGGTCGTGCTCAGGTGCGTATACCAAAC,0.6
10,CCGACTGGGGCATAAGGGTACCATAAGCCAGCCC,-1.37
11,TGTCAAAGTTGAAAGGTAACGTAAGTATCCACAC,0.664
12,TCGAGTAGGTAAGGGGCATTCAGAATGGCGTCGA,-0.991
13,CCTACTGGGCCATTCAGAGGTCATTGGTCATATG,-0.0478
14,CAAACTAGGTCAAAGTCAAAGTCGGTTTGTGCCA,4.97
15,CAAACTAGGTCAAGAGGTCAACGTCCGCTTCCCG,3.13
16,CATACAGGGTCAGCTAGGCCAGAGTCGGGACGGC,0.623
17,GCTTGTATATCAAGGTTAAGAAAGACTAAGCTAA,0.195
18,ATATGTAGGTTAGCGGGTCATTCAGTTTGCGCAT,2.14
19,CGTCCAAGGTCGATGCTAGGTCAGTGAAAGCATT,-0.113
20,GCAGACAGGTGAAACGCAGGTTACTCAGGGTGGC,-0.717

row,Sequence,PBM binding z-score
1,CGTCCAAGGTCATAGTAGGTCAGTGAAGACAGAT,1.45
2,ATCTCTAGGTAAGACTCAGTTCTGTGAAGAACGC,0.175
3,TCTCCTAGGTCAACGATGGTCAGCTAATCTGCTA,0.539
4,GGAATGAGGGCATTCGAGTTGATAGCATGGCGAT,1.13
5,GGAACGAGGGCAAGTTGAGAGCAGAGTTTGATGG,0.19
6,TCTTGTAAATCAACAGGAGGTTAAGAAAGATCGA,0.712
7,CTACCAAGGTGAACAAGATCGTTGATTACTATTC,0.247
8,ATCTGTAGGTAACAAGTTCAGTGAAAGAGAGGAC,1.31
9,CCGAGCAGGTTATGGGGCATTCAGGCAACGGTGA,-0.884
10,GGAACGTGGGCAAGTTGATAGCAGAGTTTGATGG,-0.762
11,TCGGGTAGGTTAGGGGCATTCAGAATGGCGTCGA,0.266
12,ACTGGGAGGACAAAGGTCAGAGCTACGCCAGTGA,0.328
13,CGTCCAAGGTCTATGCTAGGTCAGTGAAAGCATT,-1.49
14,TCGAGAAGGTTACCAATGGGGCATTCAGCTTTCT,-1.15
15,GCATATAGGTAATACAAGCTGAAAGTCCGATTGT,0.865
16,TCTTGTAGATCAACAAGAGGTTAAGAAAGATCGA,0.785
17,ACTAGCAGGCCATGGGTCACTCAAGATTAGTCCG,-0.371
18,CGAACTAGGTAAGAACAGGACAGTGAAGGATGAT,0.465
19,ACTAGTTCGTCAGCTGAGGTCACACACAATTCGG,0.493
20,TAGCCTGGGTCATTGGGCCAGTATAGTACGCATC,0.337
